Molecules are shown by their SMILES. Where “and” joins values, the source holds several entries; their conditions need not be identical. Equal values may be shown once.

Chain of Rho-associated protein kinase 2 (Homo sapiens) (O75116 whole entry, looked up): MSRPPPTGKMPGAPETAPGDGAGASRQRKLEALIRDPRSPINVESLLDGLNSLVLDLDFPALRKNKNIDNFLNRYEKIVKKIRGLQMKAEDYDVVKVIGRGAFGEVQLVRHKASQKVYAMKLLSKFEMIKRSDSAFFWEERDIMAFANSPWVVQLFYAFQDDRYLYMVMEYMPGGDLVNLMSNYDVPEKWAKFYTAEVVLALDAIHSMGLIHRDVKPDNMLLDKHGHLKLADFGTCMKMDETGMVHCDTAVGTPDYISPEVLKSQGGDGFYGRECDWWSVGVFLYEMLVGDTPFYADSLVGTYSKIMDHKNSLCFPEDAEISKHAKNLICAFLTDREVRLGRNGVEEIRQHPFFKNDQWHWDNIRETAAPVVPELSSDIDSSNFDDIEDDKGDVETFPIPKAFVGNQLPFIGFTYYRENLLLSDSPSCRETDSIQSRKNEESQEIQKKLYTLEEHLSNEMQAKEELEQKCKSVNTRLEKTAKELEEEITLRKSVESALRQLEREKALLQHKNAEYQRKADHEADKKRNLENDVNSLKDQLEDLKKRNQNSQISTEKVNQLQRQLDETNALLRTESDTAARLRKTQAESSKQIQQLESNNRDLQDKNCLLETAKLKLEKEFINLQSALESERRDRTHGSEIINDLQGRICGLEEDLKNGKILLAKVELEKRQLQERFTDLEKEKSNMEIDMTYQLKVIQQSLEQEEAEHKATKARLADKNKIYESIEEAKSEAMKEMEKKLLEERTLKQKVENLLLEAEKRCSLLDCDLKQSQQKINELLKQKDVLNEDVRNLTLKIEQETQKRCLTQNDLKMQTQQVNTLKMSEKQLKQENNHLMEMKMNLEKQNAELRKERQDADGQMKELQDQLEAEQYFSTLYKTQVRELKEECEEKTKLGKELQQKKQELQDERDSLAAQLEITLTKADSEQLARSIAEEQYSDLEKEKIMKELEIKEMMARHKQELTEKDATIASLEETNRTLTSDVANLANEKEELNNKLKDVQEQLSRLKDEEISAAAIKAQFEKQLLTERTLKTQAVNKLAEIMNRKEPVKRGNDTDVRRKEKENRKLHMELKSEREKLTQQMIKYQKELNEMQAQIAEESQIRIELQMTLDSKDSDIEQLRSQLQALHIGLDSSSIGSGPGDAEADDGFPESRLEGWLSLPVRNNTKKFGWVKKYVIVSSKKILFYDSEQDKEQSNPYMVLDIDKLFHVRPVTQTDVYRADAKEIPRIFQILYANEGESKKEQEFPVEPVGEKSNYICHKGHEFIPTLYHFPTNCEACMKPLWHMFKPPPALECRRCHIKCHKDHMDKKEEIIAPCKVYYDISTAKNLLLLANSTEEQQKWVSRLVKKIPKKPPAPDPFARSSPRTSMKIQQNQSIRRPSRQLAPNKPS

The first test addresses Rho-associated protein kinase 2 (Homo sapiens) (UniProt O75116). As to conditions: at 0.1 µM.
For orientation: inhibition means the relative decrease from the control value, in per cent. On to `c1cnn2ncc(-c3ccnc(NCCCN4CCOCC4)n3)c2c1`, for which the inhibition is 4.49%.

As to `FC(F)(F)CNc1nccc(-c2cnn3ncccc23)n1`, the inhibition turned out to be 1.53%.

For `CCS(=O)(=O)c1ccc(OC)c(Nc2ncc(-c3cccc(F)c3)o2)c1`, the inhibition was determined as 3.63%.

With `COc1ccc(Nc2ncc(-c3ccccc3)o2)cc1OC`, the inhibition was -0.31%.

In the case of `Cc1nnc(-c2cccc(-c3ccc(C(=O)NCC4CC4)cc3)c2)o1`, the inhibition stood at 3.74%.

Regarding `COc1cc(N2CCN(C(C)C)CC2)ccc1Nc1nc(Nc2cccc3ncccc23)c2cc[nH]c2n1`, the inhibition is 0.02%.

With `Cn1c(-c2nonc2N)nc2cnccc21`, the inhibition came to 20%.

Regarding `CC1=C(C(=O)Nc2ccc3[nH]nc(C)c3c2)C(c2ccc(C(F)(F)F)cc2)CC(=O)N1` (configuration not stated), the inhibition came to 70.3%.

In the case of `CN1CCC(n2cnc(-c3ccc(F)cc3)c2-c2ccnc(NCCO)n2)CC1`, the inhibition was 3.23%.

As for `COc1cc(Nc2ncc(-c3ccccc3)o2)cc(OC)c1`, the inhibition was found to be 3.77%.

On to `CC1=C(C(=O)Nc2ccc3[nH]ncc3c2)C(c2ccc(F)cc2)N=C(c2ccc(C(F)(F)F)nc2)N1` (configuration not stated), for which the inhibition is 35.7%.

For `Cc1ccc(-c2cc3c(NC(=O)C4CC4)ncnc3o2)cc1`, the inhibition is 2.81%.

As for `O=C1Nc2ccccc2/C1=C1\CCc2cc(O)ccc21`, the inhibition was 2.95%.

On to `CN(C)CCNC(=O)Nc1ccc(N(C)c2ccnc(Nc3ccc(CS(C)(=O)=O)cc3)n2)cc1`, for which the inhibition was 5.05%.

Consider `CS(=O)(=O)CCNCc1ccoc1-c1ccc2ncnc(Nc3ccc(OCc4ccccc4)cc3)c2c1`, for which the inhibition was -1.1%.

On to `CS(=O)(=O)Nc1ccc(-c2ccc3c(NC(=O)C4CC4)n[nH]c3c2)cc1`, for which the inhibition was 0.25%.

Take `O=C(Nc1n[nH]c2nnc(-c3cccnc3)cc12)C1CC1`: the inhibition is 0.06%.

`CC1(C)CC(n2cnc(-c3ccc(F)cc3)c2-c2ccnc(N)n2)CC(C)(C)N1`: the inhibition came to 1.54%.

`CNC(=O)c1ncccc1Nc1nc(Nc2cc3c(cc2OC)CCCN3C(=O)CN(C)C)nc2[nH]ccc12`: the inhibition stood at 3.75%.

Consider `COc1cccc(-n2ncc3c(N/N=C/c4ccc(C(=O)NCCN(C)C)cc4)ncnc32)c1`, for which the inhibition was found to be 5.29%.

In the case of `Cc1c2ccc(N(C)c3ccnc(Nc4cccc(S(N)(=O)=O)c4)n3)cc2nn1C`, the inhibition worked out at 2.24%.

Turning to `OCCCNc1nccc(-c2c(-c3ccc(F)cc3)nn3cc(C(F)(F)F)ccc23)n1`, the inhibition amounted to 2.07%.

Regarding `COc1cccc(Nc2nccc(-c3cnn4ncccc34)n2)c1`, the inhibition was 2.21%.

For the compound `O=C(O[C@H]1CN[C@H](C#Cc2cc3ncnc(Nc4ccc(OCc5cccc(F)c5)c(Cl)c4)c3s2)C1)N1CCOCC1`, the inhibition was determined as 4.15%.

In the case of `NS(=O)(=O)c1ccc(N/N=C2\C(=O)Nc3ccc(C(=O)NCc4ccncc4)cc32)cc1`, the inhibition was 4.18%.

On to `CS(=O)(=O)CCNCc1ccc(-c2ccc3ncnc(Nc4ccc(OCc5ccccc5)cc4)c3c2)o1`, for which the inhibition came out at 2.02%.

In the case of `CCOc1ccc2c(-c3ccnc(Nc4cc(OC)cc(C(F)(F)F)c4)n3)cnn2n1`, the inhibition came out at 0.14%.

`Nc1nonc1-c1nc2cnccc2n1C1CC1`: the inhibition was 56.4% and 54.3%.

Consider `CCN1CCC(C(=O)Nc2n[nH]c3nnc(-c4cccc(F)c4F)cc23)CC1`, for which the inhibition was 0.68%.

For `CS(=O)(=O)CCNCc1ccc(-c2ccc3ncnc(Nc4ccc(OCc5cccc(C(F)(F)F)c5)cc4)c3c2)o1`, the inhibition stood at 2.07%.

Take `Nc1nccc(-c2c(-c3ccc(F)cc3)ncn2C2CCNCC2)n1`: the inhibition was -3.31% and 1.51%.

The target is the same in a further test. Conditions: at 1 µM.
Take `c1cnn2ncc(-c3ccnc(NCCCN4CCOCC4)n3)c2c1`: the inhibition amounted to 4.16%.

For `FC(F)(F)CNc1nccc(-c2cnn3ncccc23)n1`, the inhibition was determined as 0.94%.

Consider `CCS(=O)(=O)c1ccc(OC)c(Nc2ncc(-c3cccc(F)c3)o2)c1`, for which the inhibition came out at 3.95%.

Take `COc1ccc(Nc2ncc(-c3ccccc3)o2)cc1OC`: the inhibition is 2.22%.

In the case of `Cc1nnc(-c2cccc(-c3ccc(C(=O)NCC4CC4)cc3)c2)o1`, the inhibition amounted to 6.19%.

For `COc1cc(N2CCN(C(C)C)CC2)ccc1Nc1nc(Nc2cccc3ncccc23)c2cc[nH]c2n1`, the inhibition came to 0.45%.

For the compound `Cn1c(-c2nonc2N)nc2cnccc21`, the inhibition is 67.5%.

Take `CC1=C(C(=O)Nc2ccc3[nH]nc(C)c3c2)C(c2ccc(C(F)(F)F)cc2)CC(=O)N1` (configuration not stated): the inhibition stood at 83.8%.

As for `CN1CCC(n2cnc(-c3ccc(F)cc3)c2-c2ccnc(NCCO)n2)CC1`, the inhibition amounted to 8.52%.

For `COc1cc(Nc2ncc(-c3ccccc3)o2)cc(OC)c1`, the inhibition is -3.98%.

In the case of `CC1=C(C(=O)Nc2ccc3[nH]ncc3c2)C(c2ccc(F)cc2)N=C(c2ccc(C(F)(F)F)nc2)N1` (configuration not stated), the inhibition was 75%.

For the compound `Cc1ccc(-c2cc3c(NC(=O)C4CC4)ncnc3o2)cc1`, the inhibition turned out to be 1.43%.

In the case of `O=C1Nc2ccccc2/C1=C1\CCc2cc(O)ccc21`, the inhibition was 3.95%.

In the case of `CN(C)CCNC(=O)Nc1ccc(N(C)c2ccnc(Nc3ccc(CS(C)(=O)=O)cc3)n2)cc1`, the inhibition amounted to 24%.

With `CS(=O)(=O)CCNCc1ccoc1-c1ccc2ncnc(Nc3ccc(OCc4ccccc4)cc3)c2c1`, the inhibition was 0.07%.

In the case of `CS(=O)(=O)Nc1ccc(-c2ccc3c(NC(=O)C4CC4)n[nH]c3c2)cc1`, the inhibition is -0.32%.

Turning to `O=C(Nc1n[nH]c2nnc(-c3cccnc3)cc12)C1CC1`, the inhibition is 0.61%.

Take `CC1(C)CC(n2cnc(-c3ccc(F)cc3)c2-c2ccnc(N)n2)CC(C)(C)N1`: the inhibition turned out to be 1.8%.

As to `CNC(=O)c1ncccc1Nc1nc(Nc2cc3c(cc2OC)CCCN3C(=O)CN(C)C)nc2[nH]ccc12`, the inhibition turned out to be 8.67%.

With `COc1cccc(-n2ncc3c(N/N=C/c4ccc(C(=O)NCCN(C)C)cc4)ncnc32)c1`, the inhibition amounted to 9.45%.

Consider `Cc1c2ccc(N(C)c3ccnc(Nc4cccc(S(N)(=O)=O)c4)n3)cc2nn1C`, for which the inhibition is 2.37%.

For the compound `OCCCNc1nccc(-c2c(-c3ccc(F)cc3)nn3cc(C(F)(F)F)ccc23)n1`, the inhibition turned out to be 2.72%.

Regarding `COc1cccc(Nc2nccc(-c3cnn4ncccc34)n2)c1`, the inhibition stood at 15.4%.

`O=C(O[C@H]1CN[C@H](C#Cc2cc3ncnc(Nc4ccc(OCc5cccc(F)c5)c(Cl)c4)c3s2)C1)N1CCOCC1`: the inhibition was determined as 8.38%.

With `NS(=O)(=O)c1ccc(N/N=C2\C(=O)Nc3ccc(C(=O)NCc4ccncc4)cc32)cc1`, the inhibition came out at 15.1%.

Regarding `CS(=O)(=O)CCNCc1ccc(-c2ccc3ncnc(Nc4ccc(OCc5ccccc5)cc4)c3c2)o1`, the inhibition was 2.23%.

`CCOc1ccc2c(-c3ccnc(Nc4cc(OC)cc(C(F)(F)F)c4)n3)cnn2n1`: the inhibition is -0.36%.

Consider `Nc1nonc1-c1nc2cnccc2n1C1CC1`, for which the inhibition was 81% and 77.9%.

As for `CCN1CCC(C(=O)Nc2n[nH]c3nnc(-c4cccc(F)c4F)cc23)CC1`, the inhibition is -0.77%.

As to `CS(=O)(=O)CCNCc1ccc(-c2ccc3ncnc(Nc4ccc(OCc5cccc(C(F)(F)F)c5)cc4)c3c2)o1`, the inhibition was 3.5%.

As for `Nc1nccc(-c2c(-c3ccc(F)cc3)ncn2C2CCNCC2)n1`, the inhibition is -3.28% and 1.52%.

The values are drawn from ChEMBL document CHEMBL1961873, “Compounds: GSK PKIS; Assays: Nanosyn kinase panel” (2012).
